The text below walks through data of PubChem BioAssay (NCATS).

Molecules are shown by their SMILES. Inconclusive results are not listed. A number with no mark means an inactive call. Active and inactive are the calls of the source. Calls come from the whole dose curve; as a rule, active = well fitted curve in the direction sought with a large enough effect; inconclusive = small, poorly fitted or top-dose-only effect, or another doubt; inactive = no such curve, though single readings can be large; an effect the other way counts as inactive or inconclusive.

One experiment deals with SKOV3. Nature of the experiment: Primary qHTS to identify gynecologic anti-cancer compounds using libraries of approved drugs and bioactive compounds (AID 1345084). Note: nearly all actives have a fitted effect of over 55% in size. Particulars: Gynecologic cancer cell panel viability, ATPlite luminescence, 48 h; series mostly up to 57.5 µM. The method in brief:
(§1)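 Luminescence from the ATPlite ATP-monitoring reagent indicates viable cell number; lower signal means cytotoxicity. Cells received compound 16 h after seeding and were exposed for 48 h across five concentrations.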
In general terms: In qHTS, concentration-response curves come from the screen itself.

The test system of the next experiment is Tov-21-G. Described as above. Particulars: Gynecologic cancer cell panel viability, ATPlite luminescence, 48 h; series mostly up to 57.5 µM. The gist of the method:
as §1
(In ATP-based viability assays light output follows the ATP content of the culture.)

In the next experiment the test system is Tov112D. The description is as above. The conditions noted are these: Gynecologic cancer cell panel viability, ATPlite luminescence, 48 h; series mostly up to 57.5 µM. The method in brief: as §1
A short description of experiment [1]: qHTS assay to identify inhibitors of the type 1 interferon - major histocompatibility complex class I in skeletal muscle: Counter screen cell viability and HiBit confirmation (AID 1347412). For all read-outs here: nearly all actives have a fitted effect of over 60% in size. Particulars: iHSKM muscle cells + IFN-b, HiBiT or CellTiter-Glo, 24 h; for activity change, negative = inhibition: at 45.9 µM (top of the series). The method in brief: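 CRISPR HLA-B*08:01-HiBit immortalized human myoblasts (C25cl48) stimulated with 4 ng/ml IFN-beta and compounds (12-point 1:3, top 46 uM final) for 24 h at 37 C. Duplicate plates read by HiBit lytic luminescence or CellTiter Glo ATP.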

The nature of experiment [2]: Drug repurposing screens with cells derived from glioblastoma tumor samples (AID 1345199). Note: nearly all actives have a fitted effect of over 40% in size. The conditions noted are these: GBM patient neurospheres viability, ATP luminescence, 48 h. The method in brief:
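Four patient lines of CD133+ GBM neurospheres were screened at several concentrations; hits were retested in those lines plus three slower-growing GBM lines, using 48-hour treatment and ATP-based viability.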
% is set by controls: 0 for no effect and ±100 for the full control effect; potency is the fitted concentration of half-maximal effect.

As to `CC(=O)OC1CC(C)(C(=O)O)CC2C3=CC(=O)C4C5(C)CCC(OC6OC(C(=O)O)C(O)C(O)C6OC6OC(C(=O)O)C(O)C(O)C6O)C(C)(C)C5CCC4(C)C3(C)CCC12C` (stereo unspecified), the activity change, negative = cytotoxicity is 0% [at 11.6 µM] with SKOV3, -2.43% [at 11.6 µM] in the experiment on Tov-21-G and -0.209% [at 11.6 µM] in the experiment on Tov112D.

For `CCCCOc1ccc(S(=O)(=O)n2c(C)nc3ccccc32)cc1`, the Potency result in the experiment on SKOV3, in the experiment with Tov-21-G and in the experiment with Tov112D was “inactive” throughout.

`Cc1cc(OCCCS(C)(=O)=O)cc(C)c1-c1cccc(COc2ccc(C3=CC(=O)NS3=O)cc2)c1` (stereo unspecified): the Potency result with SKOV3, with Tov-21-G and in the experiment with Tov112D was “inactive” each time.

Turning to `COc1c(C(O)CC(C)C)ccc2c1C(=O)OCc1cc(C)cc(O)c1O2` (stereo unspecified), the Potency result with SKOV3, with Tov-21-G and in the experiment with Tov112D was “inactive” throughout.

As for `COc1cc(N2CCC(N)CC2)ccc1Nc1ncc(Cl)c(-c2c[nH]c3ccccc23)n1`, the Potency with SKOV3 was 5.01 µM (active); with Tov-21-G, 8.91 µM (active); in experiment [1] (HiBiT), 5.57 µM (active).

Consider `COc1ccnc(CS(=O)c2nc3cc(OC(F)F)ccc3[nH]2)c1OC` (stereo unspecified), for which the Potency entry with SKOV3, in the experiment on Tov-21-G and with Tov112D was “inactive” throughout. Also, the activity, negative = cell killing in experiment [2] (at 45.9 µM (top of the series), tumour line B) was -14.8%; in experiment [2] (at 45.9 µM (top of the series), tumour line D) it was -24.9%; in experiment [2] (at 46.1 µM (top of the series), tumour line C) it was -12.9%. In addition, the Potency in experiment [2] (tumour line A) was 28.2 µM (active).

In the case of `C#Cc1cccc(Nc2nc3cc(C(=O)O)ccc3c3cncnc23)c1`, the Potency entry in the experiment on SKOV3 and in the experiment on Tov112D was “inactive” throughout.

In the case of `CCCCCCOC(=O)/N=C(\N)c1ccc(NCc2nc3cc(C(=O)N(CCC(=O)OCC)c4ccccn4)ccc3n2C)cc1`, the Potency entry in the experiment on SKOV3, with Tov-21-G and in the experiment on Tov112D was “inactive” in each case.

As to `Cc1cc(-c2nc3cc(F)ccc3s2)ccc1NC(=O)[C@@H](N)CCCCN`, the Potency in the experiment on SKOV3 is 11.2 µM (active); with Tov-21-G, 14.1 µM (active); in the experiment on Tov112D, 15.8 µM (active); in experiment [1] (Viability), 22.2 µM (active).

Turning to `OC(c1ccc(-c2ccc(CN3CCN(Cc4ccncc4)CC3)cc2)c(F)c1)(C(F)(F)F)C(F)(F)F`, the Potency entry in the experiment on SKOV3, with Tov-21-G and in the experiment with Tov112D was “inactive” in each case. Besides, the activity change, negative = inhibition in experiment [1] (HiBiT) is -18.6%; in experiment [1] (Viability), -8.6%.

As for `C=C1C(=O)O[C@@H]2[C@H]1CC[C@H](C)[C@]1(CCC(=O)O1)C2(C)O` (stereo partly specified), the Potency entry in the experiment on SKOV3 and in the experiment with Tov112D was “inactive” in each case.

Consider `COC(=O)c1sccc1S(=O)(=O)Nc1ccc(Nc2ccccc2)cc1OC`, for which the Potency result in the experiment with SKOV3, in the experiment on Tov-21-G and with Tov112D was “inactive” throughout.

In the case of `CC(C)S(=O)(=O)c1ccc2nccc(Nc3ccc4scnc4c3)c2c1`, the Potency with SKOV3 was 12.6 µM (active). For the same compound, in the experiment with Tov112D, the Potency result was “inactive”.

On to `COc1cc2c(cc1-c1c(C)noc1C)ncc1[nH]c(=O)n(C(C)c3ccccn3)c12` (stereo unspecified), for which, in the experiment on SKOV3, the Potency is 12.6 µM (active). Besides, in the experiment on Tov112D, the Potency entry is “inactive”.

In the case of `C=C1C(=O)O[C@@H]2/C=C(\CO)CC/C=C(\CO)[C@H](OC(C)=O)C(OC(=O)C(C)CC)C12` (stereo partly specified), the Potency entry with SKOV3, with Tov-21-G and with Tov112D was “inactive” each time.

Regarding `CCNc1nc(Nc2cc(F)c(C(=O)N3CCOCC3)cc2OC)ncc1C(F)(F)F`, the Potency result in the experiment with SKOV3 and in the experiment with Tov112D was “inactive” throughout.

Consider `C[C@H]1CO[C@@H]2Cn3cc(C(=O)NCc4ccc(F)cc4F)c(=O)c(O)c3C(=O)N12`, for which the Potency result in the experiment on SKOV3 and in the experiment on Tov112D was “inactive” each time.

Take `Cc1[nH]c2ccccc2c1CCNC(=O)c1cccs1`: the Potency result with SKOV3, with Tov-21-G and in the experiment with Tov112D was “inactive” in each case.

As to `Cn1c(SCC(=O)N2CCC[C@H]2C(=O)Nc2ccccc2-c2ccccc2)nc2ccccc21`, the Potency result in the experiment on SKOV3, in the experiment on Tov-21-G and with Tov112D was “inactive” throughout.

With `O=[N+]([O-])c1ccc(Oc2ccc3c(c2)CCC(c2ccccc2)O3)nc1` (stereo unspecified), the Potency result in the experiment with SKOV3, in the experiment on Tov-21-G and in the experiment with Tov112D was “inactive” throughout.

With `COc1cc(C2OC(c3ccc(OC)c(OC)c3)C(C)C2C)ccc1O` (stereo unspecified), the Potency result in the experiment on SKOV3, with Tov-21-G and with Tov112D was “inactive” throughout.

Regarding `COc1ccc(C(=O)O[C@H]2C=COC=C3C=C4C(=O)N(C)C(=S)C(=O)N4[C@@H]32)cc1Oc1cc(C=O)ccc1O`, the Potency result in the experiment on SKOV3 and in the experiment with Tov112D was “inactive” throughout.

For `O=C(Nc1ccc2[nH]nc(-c3ccncc3)c2c1)[C@@H]1CCN(CC(=O)N2CCN(c3ccc(-c4ncccn4)cc3)CC2)C1`, the Potency result in the experiment with SKOV3 and with Tov112D was “inactive” each time.

In the case of `C=C1C(=O)OC2/C=C(\CO)CC/C=C(\C=O)C(OC)C(OC(=O)C(C)CC)C12` (stereo unspecified), the Potency result with SKOV3 and in the experiment on Tov112D was “inactive” throughout.

Consider `Cn1ncc2cc(-c3cnc(N)c(Cl)c3N3CCC4(CCNC4=O)CC3)ccc21`, for which the Potency entry with SKOV3, in the experiment on Tov-21-G and in the experiment with Tov112D was “inactive” in each case. The activity change, negative = inhibition in experiment [1] (Viability) was 5.32%.

With `CCCCc1ccc(NS(=O)(=O)c2ccc(F)cc2)cc1`, the Potency entry with SKOV3, in the experiment on Tov-21-G and in the experiment with Tov112D was “inactive” each time.

Turning to `C=C1C(=O)O[C@@H]2C[C@@]3(C)CCCC(=C)[C@]3(O)C[C@H]12`, the Potency entry in the experiment on SKOV3 and with Tov112D was “inactive” each time.

For `COC(C)(C)CCn1nc(Nc2c(C)cccc2C)c2cnc(Nc3ccc(OCCN4CCCC4)c(F)c3)nc21`, the figures for the Potency (in the experiment on SKOV3; in the experiment with Tov-21-G; in experiment [1] (HiBiT)) were 15.8 µM (active), 1.78 µM (active) and 15.7 µM (active), respectively. Moreover, the Potency result in the experiment with Tov112D is “inactive”.

Take `CCNC(=O)N1CCCN(c2ccc(C(=O)NCCc3ccc(Cl)cc3Cl)cc2NC(=O)c2cccc(Cl)c2)CC1`: the Potency in the experiment on SKOV3 was 1 µM (active). In addition, the Potency entry with Tov-21-G and in the experiment on Tov112D was “inactive” in each case.

Take `COCCCNC(=O)c1ccc(Cn2c(=O)c3ccccc3n(Cc3ccc(C(C)C)cc3)c2=O)cc1`: the Potency entry in the experiment with SKOV3, in the experiment with Tov-21-G and with Tov112D was “inactive” throughout.

On to `CC(/C=C/C(=O)NO)=C\[C@@H](C)C(=O)c1ccc(N(C)C)cc1`, for which the Potency with SKOV3 is 1.58 µM (active); in the experiment on Tov-21-G it was 3.55 µM (active); in the experiment on Tov112D it was 1.78 µM (active); in experiment [1] (HiBiT), 1.76 µM (active). Also, the activity change, negative = inhibition in experiment [1] (Viability) was -7.11%.

For `C=C1C(=O)O[C@@H]2C[C@@]3(C)C[C@@H](O)C[C@H](C)C3=C[C@H]12`, the Potency result with SKOV3 and in the experiment with Tov112D was “inactive” each time.
